Source: PubChem (Broad Institute)
p53 mut binder: binds human mutant p53 on microarray | small molecule microarray binding, anti-GST fluorescence | calls only | 17,000 compounds, 0.4% hits;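 active = compounds whose four printed spots each glow above background more than chance allows, each with a p-value under 7%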
Myc binder: binders of human c-Myc; calls only; P01106; AID 624141; small molecule microarray, His-c-Myc binding, anti-His fluorescence; 17,000 compounds, 1.5% hits;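 active = spot fluorescence over background with P-value below 7% in all four replicate spots, showing protein binding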
Target sequence (P01106 whole entry, looked up): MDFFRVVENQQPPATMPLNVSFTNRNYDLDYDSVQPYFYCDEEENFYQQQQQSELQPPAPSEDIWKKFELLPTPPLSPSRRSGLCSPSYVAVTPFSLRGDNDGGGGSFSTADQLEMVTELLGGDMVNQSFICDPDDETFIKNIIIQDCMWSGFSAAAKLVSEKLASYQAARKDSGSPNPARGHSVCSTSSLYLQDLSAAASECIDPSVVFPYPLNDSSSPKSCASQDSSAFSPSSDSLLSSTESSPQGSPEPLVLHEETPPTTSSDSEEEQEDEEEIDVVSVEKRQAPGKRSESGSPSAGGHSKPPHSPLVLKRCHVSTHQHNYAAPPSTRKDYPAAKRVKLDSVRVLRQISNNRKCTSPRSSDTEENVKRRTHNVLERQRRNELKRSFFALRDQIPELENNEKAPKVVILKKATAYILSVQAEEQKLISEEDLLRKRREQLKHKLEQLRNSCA
STAT3 SMM: binds human STAT3 on microarray. P40763. Small molecule microarray, His-STAT3 binding, anti-His fluorescence. calls only. 17,000 compounds, 0.2% hits. AID 624138;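 active = compounds whose four printed spots each show fluorescence over background unusually high for their array block, chance value under 7%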
NFkB SMM: binders of human NF-kappa-B p105. calls only. Small molecule microarray, anti-His fluorescence binding. 17,000 compounds, 1.3% hits. P19838;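 active = spot fluorescence over background significantly raised, with a chance value under 7% in all four replicate spots of the compound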;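 note: probe protein is his-tagged human p50 processed subunit at 1 µg/ml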
mut p53 react: mutant p53 pathway reactivation | SW480 PUMA-promoter luciferase | AID 624151 | activation, % at 9.98 µM | 28,000 compounds, 1.5% hits; in the data active = activation above about 52%
Hits are given with their value; 0 = inactive; - = no result given; + = active, no number. Compounds with a hit are over-represented: about 2.6% of the library has one in this group of screens.

SMILES	p53 mut binder	Myc binder	STAT3 SMM	NFkB SMM	mut p53 react
COC(=O)c1cccc(NC(=O)COc2cc(C)ccc2C)c1	-	-	-	-	0
COc1c(O)cc2oc(-c3ccc(O)cc3)cc(=O)c2c1O	0	0	0	0	58
NS(=O)(=O)c1ccc(NC(=S)NCc2cccnc2)cc1	-	-	-	-	0
OCCCNc1ncnc2scc(-c3ccc(Br)cc3)c12	-	-	-	-	0
C[C@@H]1CN([C@@H](C)CO)C(=O)c2cc(NC(=O)Nc3cccc4ccccc34)ccc2O[C@@H](C)CCCCO[C@H]1CN(C)CC1CC1	-	-	-	-	0
Cc1cccc(OCC(=O)Nc2cccc(-c3nnc(-c4ccccc4)o3)c2)c1C	-	-	-	-	67.7
O=C(COc1ccccc1[N+](=O)[O-])Nc1ccc2oc(-c3ccc(F)cc3Cl)nc2c1	-	-	-	-	51
O=C(COc1ccc2ccccc2c1Br)NCc1ccco1	0	0	0	0	85
O=C(Nc1ccccc1)N[C@@H](Cc1ccccc1)Cn1cc(CN2C(=O)COC[C@H]2c2ccccc2)nn1	0	0	0	0	-
O=C(NCc1ccccn1)C(=O)Nc1ccccc1F	-	-	-	-	61
Cc1cccnc1NC(=S)Nc1ccc(S(N)(=O)=O)cc1	0	0	0	0	66
Cc1nc(-c2ccccc2)sc1-c1nnc(-c2cccc3ccccc23)o1	-	-	-	-	0
C[C@H]1CN([C@@H](C)CO)C(=O)Cc2cc(NC(=O)C3CC3)ccc2O[C@H]1CN(C)S(=O)(=O)c1cccs1	0	0	0	0	0
CC(C)CNC(=O)C(=O)NCc1ccccn1	0	0	0	0	0
Cc1ccc(-c2cc(C(=O)NCCCN3CCOCC3)no2)cc1	-	-	-	-	0
Cc1c(C(=O)N(C)C2CCCCC2)sc2nc3ccc(N)cc3n12	0	+	0	0	0
Cc1cc(Cl)ccc1OCC(=O)Nc1cccc(NC(=O)c2ccccc2C)c1	-	-	-	-	57.2
C[C@H](CO)N1C[C@H](C)[C@H](CN(C)C(=O)Nc2ccccc2)OCCCC[C@H](C)Oc2ccc(NC(=O)CCC(F)(F)F)cc2C1=O	0	0	0	+	0
CN(CC(=O)Nc1ccccc1-c1ccccc1)S(=O)(=O)c1ccc2ccccc2c1	-	-	-	-	0
Cc1ccc2nc(SCc3nc4ccccc4n3C)[nH]c2c1	0	0	0	0	62
CCOC(=O)c1ccccc1NC(=O)CSc1nc2ccccc2[nH]1	-	-	-	-	0
CCC(Sc1nc(C)cc(C)n1)C(=O)Nc1ccc(-c2nc3ccc(C)cc3s2)cc1 (stereo not drawn)	0	0	0	0	84.8
Cc1ccc(O)c(N=Nc2ccccc2)n1	0	0	0	0	103.0
Cn1nnnc1SCC(=O)Nc1ccc(I)cc1	-	-	-	-	78.3
CS(=O)(=O)N(CC(=O)Nc1ccc2ccccc2c1)c1ccc(Cl)cc1Cl	-	-	-	-	0
SMILES	p53 mut binder	Myc binder	STAT3 SMM	NFkB SMM	mut p53 react
Cc1ccccc1NC(=O)C(=O)NCc1ccccn1	-	-	-	-	0
Cc1ccc(OCC(=O)Nc2cccc(-c3nnc(-c4ccccc4)o3)c2)cc1	-	-	-	-	118.8
c1ccc(-c2nn3c(C4COc5ccccc5O4)nnc3s2)cc1 (stereo not drawn)	0	0	0	0	59.0
Cc1c(CCC(=O)O)c(=O)oc2cc(OCC(=O)O)ccc12	-	-	-	-	0
Cc1c(CC(=O)O)c(=O)oc2cc(OCC(=O)O)ccc12	0	+	0	0	0
C=CCOC(=O)[C@H]1[C@@H]2C(=O)O[C@@H](c3ccccc3)[C@@H](c3ccccc3)N2[C@@H](c2ccc(OCCOC(=O)[C@@H]3C[C@@H]4C(=O)N5CCC[C@H]5C(=O)N4[C@@H]3c3cccc(OCCO)c3)cc2)[C@]12C(=O)Nc1ccc(I)cc12	0	0	0	+	-
COc1ccccc1NC(=O)COc1ccc(CO)cc1Cl	-	-	-	-	165
C[C@@H]1CCCCO[C@H](CN(C)C(=O)Nc2ccccc2)[C@@H](C)CN([C@@H](C)CO)C(=O)c2cc(NC(=O)CCC(F)(F)F)ccc2O1	0	+	0	0	0
CC1(C)CC[C@]2(C(=O)O)CC[C@]3(C)C(=CCC4[C@@]5(C)CC[C@H](O[C@@H]6O[C@H](C(=O)O)[C@@H](O[C@@H]7OC[C@@H](O)[C@H](O)[C@H]7O)[C@H](O)[C@H]6O)C(C)(C)C5CC[C@]43C)C2C1 (stereo partly drawn)	0	+	0	+	0
COc1ccc(/C=C/c2cc(O)cc(O[C@@H]3O[C@H](CO)[C@@H](O)[C@H](O)[C@H]3O)c2)cc1	0	0	0	0	64.3
Cc1noc(C)c1NC(=O)Nc1ccc2c(c1)C(=O)N([C@@H](C)CO)C[C@@H](C)[C@H](CN(C)C(=O)C1CCCCC1)OCCCC[C@H](C)O2	0	+	0	+	0
Cc1noc(C)c1NC(=O)Nc1ccc2c(c1)C(=O)N([C@H](C)CO)C[C@H](C)[C@H](CN(C)C(=O)C1CCCCC1)OCCCC[C@H](C)O2	0	0	+	0	0
CS(=O)(=O)N(CC(=O)Nc1cc(C(F)(F)F)ccc1Cl)c1ccccc1	0	0	0	0	0
COc1ccc(CCNC(=S)Nc2ccc(-c3nc4ccc(C)cc4s3)cc2)cc1OC	0	0	0	0	0
Cc1ccc(NC(=O)C(=O)NCc2ccccn2)cc1C	-	-	-	-	94
COc1cccc(NC(=O)CNC(=O)c2cccs2)c1	-	-	-	-	51
O=C(O)CNS(=O)(=O)c1cccc2nsnc12	-	-	-	-	0
CCn1c(SCC(=O)c2ccc(Cl)cc2Cl)nnc1-c1cccnc1	-	-	-	-	0
Cc1ccc2oc(-c3cccc(NC(=O)COc4ccc5ccccc5c4)c3)nc2c1	-	-	-	-	82
Cc1ccc2c(c1)c1nnc(SCCN3CCOCC3)nc1n2Cc1ccccc1	-	-	-	-	0
C[C@@H]1CN([C@H](C)CO)C(=O)Cc2cc(NC(=O)NC3CCCCC3)ccc2O[C@H]1CN(C)C(=O)Nc1ccc2c(c1)OCO2	0	0	0	0	0
CC(=O)Nc1sc2c(c1C(=O)O)CCc1ccccc1-2	-	-	-	-	0
C[C@@H]1CCCCO[C@H](CN(C)CC2CC2)[C@@H](C)CN([C@H](C)CO)C(=O)c2cc(NC(=O)Nc3cccc4ccccc34)ccc2O1	0	0	0	0	-
Cc1noc(C)c1NC(=O)Nc1ccc2c(c1)C(=O)N([C@@H](C)CO)C[C@@H](C)[C@@H](CN(C)C(=O)C1CCCCC1)OCCCC[C@H](C)O2	0	+	0	0	0
Cc1cc(Br)c2c(c1)C(O)(CC(=O)c1ccco1)C(=O)N2C (stereo not drawn)	-	-	-	-	0
